# Bioassay records deposited in PubChem by National Center for Advancing Translational Sciences (NCATS).
# Rab9 promoter act = Rab9 promoter activation; Huh7 Rab9 promoter-luciferase reporter, luminescence, 24 h; Potency, µM (series often up to 9.22 µM), for inactives: at the highest dose activation, negative = inhibition, usual class: activators; 320,000 tested, 2.8% active; AID 485297; also: % of control where 0% means no effect; nearly all actives have a fitted effect of over 60% in size
#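 Huh7 cells stably carrying Rab9 promoter–luciferase reporter, plated 1500 cells/well, compound added after 2 h and incubated 24 h at 37 °C; luciferase luminescence then read after 10 min with detection reagent.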
# NPC1 prom act = activates the NPC1 promoter | Potency, µM (titrated, usually from 9.22 µM), for inactives: top-dose activation, hits mostly activators | Huh7 NPC1 promoter luciferase reporter, 24 h | 320,000 tested, 2.4% active; also: % of control where 0% means no effect; nearly all actives have a fitted effect of over 60% in size
#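 Luminescence from an NPC1 promoter-driven luciferase reporter in stably transfected Huh7 cells was measured after 24 h compound treatment at 37 °C, followed by 10 min ambient incubation with luciferase detection reagent.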
# FLuc counter = inhibits or activates purified firefly luciferase, miR-21 counter-screen. P08659. purified FLuc, Km substrates, luminescence inhibition. Potency, µM (titrated, usually from 57.5 µM), for the others: at the highest dose activity change, negative = inhibition, most hits filed as inhibitors. 360,000 tested, 6.9% active;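 also: plate controls were vehicle for no effect and reference inhibitor for full effect; nearly all actives have a fitted effect of over 55% in size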
# Target sequence (P08659 whole entry, looked up): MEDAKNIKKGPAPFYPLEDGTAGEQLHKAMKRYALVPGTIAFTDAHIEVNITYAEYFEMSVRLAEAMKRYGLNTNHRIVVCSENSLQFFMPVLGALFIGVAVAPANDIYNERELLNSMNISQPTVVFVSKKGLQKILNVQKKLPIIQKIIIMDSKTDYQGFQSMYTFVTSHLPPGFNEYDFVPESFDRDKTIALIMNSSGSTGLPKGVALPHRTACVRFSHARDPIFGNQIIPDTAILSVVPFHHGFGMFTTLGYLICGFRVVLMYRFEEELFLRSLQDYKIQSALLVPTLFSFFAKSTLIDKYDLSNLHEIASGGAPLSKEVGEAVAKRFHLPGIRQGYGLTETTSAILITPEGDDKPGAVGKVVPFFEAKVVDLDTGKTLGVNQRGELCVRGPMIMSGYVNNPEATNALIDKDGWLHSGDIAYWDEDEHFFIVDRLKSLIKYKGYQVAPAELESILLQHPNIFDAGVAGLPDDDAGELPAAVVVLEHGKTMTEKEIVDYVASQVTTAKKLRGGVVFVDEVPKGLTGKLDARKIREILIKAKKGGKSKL
#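 Purified P. pyralis luciferase, 10 nM final, with Km-level 10 uM D-luciferin and 10 uM ATP in 50 mM Tris acetate pH 7.5, 10 mM Mg acetate, 0.01% Tween-20, 0.05% BSA; 6-point qHTS titration about 60 µM downward; luminescence read.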
# SMN2 splice up = enhancers of SMN2 splice variant expression. HEK293 SMN2-luciferase splicing reporter, luminescence, 30-36 h. 210,000 tested, 2.8% active. Potency, µM (doses to about 46.1 µM), inactives show at the top dose activity change, positive = activation, most hits filed as activators. AID 1458; also: % of control where 0% means no effect; nearly all actives have a fitted effect of over 55% in size
#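 qHTS luciferase splicing reporter: luminescence rises when SMN2 exon 7 is included in transfected HEK293 cells. Compound exposure lasted 30-36 h at 37C, with 4.5 mM final sodium butyrate as control, followed by a ONE-Glo read.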
# Luc counter = counter-screen: inhibitors of Kinase-Glo firefly luciferase; Q27757; Kinase-Glo luciferase, ATP luminescence, 8 min; 200,000 tested, 0.28% active; Potency, µM (highest dose often 38.3 µM), without a hit: at the top dose activity change, negative = inhibition, usual class: inhibitors; also: % is scaled to controls: 0 for no effect and ±100 for the full control effect; nearly all actives have a fitted effect of over 60% in size
#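 Kinase-Glo luciferase light output from ATP and luciferin was measured with 10 uM ATP, within the enzyme's linear range. Buffer: 50 mM imidazole pH 7.2, 50 mM KCl, 7 mM MgCl2, 0.01% Tween 20, 0.05% BSA; luminescence read after 8 min at ambient temperature.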
# An asterisk follows results filed as active; ? = inconclusive; nt = no result given; [ ] = dose if it differs, or a comment. This is a sample that favours compounds with a hit; in the whole collection about 7.3% have one here. Calls follow the shape of the dose curve; as a rule, active = well fitted curve in the direction sought with a large enough effect; inconclusive = small, poorly fitted or top-dose-only effect, or another doubt; inactive = no such curve, though single readings can be large; an effect the other way counts as inactive or inconclusive. Potency is read from the fitted curve at half-maximal effect.
SMILES,Rab9 promoter act,NPC1 prom act,FLuc counter,SMN2 splice up,Luc counter
O=c1[nH]c2ccc(NCc3ccc(-c4ccc(F)cc4)o3)cc2[nH]1,nt,nt,6.8%,nt,nt
O=C(NC(C(=O)N/N=C/c1c2ccccc2cc2ccccc12)c1n[nH]c(=O)c2ccccc12)c1ccccc1 (centres undefined),8.3%,-0.3%,1.4%,nt,nt
Cc1ccc(C)c(N2CCN(C(=O)C3CCN(S(=O)(=O)c4ccc5[nH]c(=O)oc5c4)CC3)CC2)c1,nt,nt,5.0%,nt,nt
Cc1ccc(-c2cc[n+](Cc3ccccc3)cc2)cc1,-35.0%,-15.9%,-2.0%,nt,-4.9%
Cn1c(=O)c2sccc2n2c(CCC(=O)N3CCN(c4ccc(F)cc4)CC3)nnc12,nt,nt,-0.8%,1.2%,nt
CC(C)(C)c1cc(Br)c(O)c(CN(Cc2cc(C(C)(C)C)cc(Br)c2O)C2CCCCC2)c1,nt,nt,nt,-12.6%[9.22 µM],-5.1%[7.66 µM]
COc1ccc(-c2ncc3ccccn23)cc1,?,5.1%,?,?,-3.0%
O=C(O)CCSc1nc2ccccc2s1,0.3%,-3.8%,21.3µM*,-32.0%,4.0%
O=C(NCCCn1ccnc1)c1cc(-c2ccncc2)nc2ccccc12,1.4%,-17.8%,6.3%,-1.5%,2.3%
CCN1C(=O)c2cccc3c(S(=O)(=O)Nc4ccccc4)ccc1c23,-5.4%,-5.0%,-4.7%,20µM*,-1.5%
COc1ccc(C=C2C(=O)OC(C)(C)OC2=O)cc1OC,0.2%[1.84 µM],-2.7%,-11.0%,nt,nt
COc1cc(/C=N/OCC(=O)Nc2cc(C)cc(C)c2)ccc1OCc1ccc(Cl)cc1,3.16µM*,?,9.53µM*,11.2µM*,-0.9%
C(=N\Nc1nc2ccccc2[nH]1)/c1ccc2c(c1)OCCO2,1.41µM*,?,0.757µM*,nt,nt
Cn1c(CC(=O)Nc2ccccc2)nnc1SCC(=O)Nc1ccc(N2CCOCC2)cc1,15.5%,20.5%,12µM*,nt,nt
Cc1ccc(N/C=C/C(=O)c2sc(-c3ccccc3)nc2C)cc1,1.6%,-1.8%,6.01µM*,-12.0%,-1.1%
Cc1ccc(NC(=O)/C=C/c2ccc(C)o2)c(C)c1,nt,nt,?,7.9%,nt
COc1ccc2c(c1)c1c(c(=O)n(Cc3ccccc3)c(=O)n1CC(=O)NCc1ccccc1Cl)n2C,nt,nt,1.2%,21.9%,nt
CCc1nc2nc(C)cc(Nc3cc(C)ccc3C)n2n1,nt,nt,-0.4%,-3.8%,nt
O=C(c1cc(-c2cccc(Cl)c2)on1)N1CCN(c2ccccc2)CC1,-2.3%,0.5%,?,4.3%,nt
NC(=O)c1ccsc1NC(=O)c1coc2ccccc2c1=O,2µM*,?,2.39µM*,11.2µM*,-12.1%
O=C(c1ccccc1Cl)N1c2ncnn2C2(CCCCC2)[C@@H]2CCCC[C@@H]21,nt,nt,-14.4%,nt,nt
O=C(Nc1cccc(Cl)c1)Nc1ccc2c(c1)OCO2,1.58µM*,2.51µM*,6.75µM*,10µM*,-1.3%
CCn1c(C)nc2cc(C(=O)NNC(=S)Nc3ccccc3)ccc21,0.794µM*,0.447µM*,12µM*,8.5%,0.7%
Cc1c(C(=O)N(C)C)sc2c1c(=O)n(-c1ccc(Cl)cc1)c(=O)n2CC(=O)C(C)(C)C,nt,nt,-0.9%,nt,nt
CC(=O)c1ccc(/C=C/c2nc3ccccc3n2C)o1,1µM*,1.26µM*,5.36µM*,nt,nt
SMILES,Rab9 promoter act,NPC1 prom act,FLuc counter,SMN2 splice up,Luc counter
COc1ccccc1-n1cnc2cc(NC(=O)c3ccco3)ccc21,-5.6%,-13.1%,?,10µM*,15.9%
COC(=O)[C@@H]1C[C@@]2(O)[C@H](O)[C@H](O)[C@H](O)C[C@H]2N1Cc1ccc(N2CCN(C)CC2)cc1,nt,nt,nt,-1.1%,-3.3%
Cc1cc(C)n2nc(-c3cccc(Br)c3)cc2n1,?,?,8.49µM*,nt,nt
Cc1cccc(-c2nnc(SCC(=O)N3CCCCC3)o2)c1,nt,nt,?,4.47µM*,nt
CCCCn1c(N)c(N(CCOC)C(=O)CSc2n[nH]c(-c3ccc(C)cc3)n2)c(=O)[nH]c1=O,-2.2%,-4.0%,2.7%,nt,nt
CC(C)(C)c1ccc(/C=C/C(=O)Nc2nncs2)cc1,0.708µM*,0.794µM*,0.953µM*,?,0.7%
CCN(CC)C(=O)CSc1ncccc1-c1nc2ccccc2[nH]1,1.2%,1.4%,23.9µM*,nt,1.2%
CSc1nc2sc3c(c2c(=O)n1Cc1ccccc1)CCC(C(C)(C)C)C3 (centres undefined),nt,nt,?,-1.1%,nt
Cc1cccc(N2C(=O)N(CC(=O)C(C)(C)C)c3ccccc3S2(=O)=O)c1C,nt,nt,0.1%,nt,nt
O=C(Cc1ccccc1[N+](=O)[O-])NCc1ccc(Cl)cc1,?,?,16.9µM*,20µM*,4.1%
O=C(CCc1nnc(-c2ccsc2)o1)N1CCc2c(Cl)cccc2C1,?,18.6%,16.9µM*,nt,-1.8%
Cc1c(NC(=O)Nc2cccs2)cccc1[N+](=O)[O-],-9.3%,-24.7%,-16.7%,-34.0%,0.4%
c1ccc(Sc2ncnc3c2oc2ccccc23)cc1,?,?,8.49µM*,?,-9.0%
COc1ccc(NC(=O)C(=S)NC2CCCCC2)cc1,2.82µM*,1.58µM*,5.36µM*,12.6µM*,-2.0%
COCCSc1nnc(NC(=O)c2ccc([N+](=O)[O-])cc2)s1,10.3%,1.3%,?,21.6%,3.2%
CCc1ccccc1NC(=O)c1ccc(CN2C(=O)CCn3nc(C)cc32)cc1,nt,nt,-1.8%,nt,nt
CCOC(=O)c1csc(NC(=O)Nc2cccc(Cl)c2)n1,-0.9%,0.6%,-1.9%,-16.5%,0.6%
Cc1ccc(-n2ncc(N(C)C)c(Cl)c2=O)cc1,1.12µM*,0.398µM*,5.36µM*,?,-15.7%
N/C(=N\OC(=O)C12CC3CC(CC(C3)C1)C2)c1cccnc1,7.2%,8.6%,15.1µM*,23.7%,-0.4%
COc1ccc(/C=C/C(=O)c2ccc3c(c2)OCO3)c(OC)c1,2.82µM*,3.16µM*,2.13µM*,15.8µM*,?
COc1ccc(-c2cnn3c(C)cc(C)nc23)cc1OC,nt,nt,1.9%,nt,nt
COc1ccc(Br)cc1CNC(=O)CCc1cn(Cc2ccc(C)cc2)c2ccccc12,nt,nt,-1.3%,nt,nt
Cc1ccc(-c2nc3sc(CCNC(=O)c4ccc(Br)o4)c(C)n3n2)cc1,nt,nt,10.7µM*,nt,nt
CCCc1nnc(N2C(=O)c3oc4ccc(F)cc4c(=O)c3C2c2ccc(C(=O)OC)cc2)s1 (centres undefined),nt,nt,-0.1%,12.7%,nt
CCOc1ccc(Nc2cc(C)c3ccccc3n2)cc1,?,20.7%,16.9µM*,nt,nt
SMILES,Rab9 promoter act,NPC1 prom act,FLuc counter,SMN2 splice up,Luc counter
CCOc1ccc(C(=O)CSc2nnc3ccccn23)cc1,1.12µM*,2µM*,3.01µM*,-1.8%,3.3%
CCc1cccc(C)c1NC(=O)c1nc2ccccc2nc1N1CCCCC1,nt,nt,-1.9%,nt,nt
CC(C)CCNC(=O)c1ccc(NC(=O)N2CCCCc3ccccc32)cc1,nt,nt,0.5%,-8.7%,nt
Oc1ccc(/C=N/N2CCCCC2)c(O)c1,-4.6%[1.84 µM],?,19µM*,nt,nt
C=C(C)C(=O)/C=C/c1ccc(C(F)(F)F)cc1,nt,nt,nt,-3.1%,-0.2%
CCOCc1nnc(NC(=O)c2ccc(OC)cc2)s1,8.8%,27.4%,-27.3%,17.8µM*,-0.2%
